Test results reported in the supplement of paper PMC3545927.
The list shows a part of the results. How many sequences the whole screen found active is unknown.

Biological target: furin, P09958
Experiment: furin cleavage Z-score vs untreated control; higher = more cleavage, active = 3.5 or more, inactive = 1 or less, 8 variable residues between constant flanks
In short: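 Furin-free reactions served as the baseline for the cleavage Z-score, which is the log read count lowess-adjusted and scaled by median absolute deviation. Counts came from released DNA, adapter-tagged by PCR and sequenced. Purified furin had cut 8-mer peptides fused to a cDNA oligonucleotide on magnetic beads during 7.5, 15 or 30 min at 1:10 enzyme:substrate.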
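Also: purified furin at 1:10 enzyme:substrate in 50 mM HEPES pH 7.5.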

Sequence of furin, P09958 (P09958 whole entry): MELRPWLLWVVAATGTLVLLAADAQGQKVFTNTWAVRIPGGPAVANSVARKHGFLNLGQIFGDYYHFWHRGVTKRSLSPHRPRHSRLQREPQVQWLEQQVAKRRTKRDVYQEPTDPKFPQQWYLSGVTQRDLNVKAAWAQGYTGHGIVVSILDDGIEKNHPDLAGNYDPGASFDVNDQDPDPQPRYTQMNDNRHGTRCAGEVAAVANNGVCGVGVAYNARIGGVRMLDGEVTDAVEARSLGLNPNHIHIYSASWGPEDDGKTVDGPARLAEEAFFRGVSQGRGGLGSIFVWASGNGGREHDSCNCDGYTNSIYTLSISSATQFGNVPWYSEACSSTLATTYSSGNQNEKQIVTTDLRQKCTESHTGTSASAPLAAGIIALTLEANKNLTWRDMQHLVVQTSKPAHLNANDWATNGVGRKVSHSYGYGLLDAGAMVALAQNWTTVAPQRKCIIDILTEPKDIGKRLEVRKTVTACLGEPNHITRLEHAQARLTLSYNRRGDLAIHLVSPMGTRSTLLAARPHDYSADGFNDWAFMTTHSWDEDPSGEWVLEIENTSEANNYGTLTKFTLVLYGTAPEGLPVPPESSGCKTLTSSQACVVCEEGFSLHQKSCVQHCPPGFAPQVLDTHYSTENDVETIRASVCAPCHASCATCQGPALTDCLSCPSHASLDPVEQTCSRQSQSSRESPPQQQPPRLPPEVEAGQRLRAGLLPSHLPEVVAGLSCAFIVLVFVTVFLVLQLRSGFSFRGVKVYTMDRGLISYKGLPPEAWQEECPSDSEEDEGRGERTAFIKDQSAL

Sequence | furin cleavage Z-score (7.5 min) | furin cleavage Z-score (15 min) | furin cleavage Z-score (30 min)
CAESTLSTALAGNASASA [HC1329] | -0.324 (inactive) | 0.0602 (inactive) | 1.27
CAEVPCHRPDAGNASASA [HC2411] | -1.49 (inactive) | -0.692 (inactive) | 0.135 (inactive)
CAASSSKKRSAGNASASA [FS-1310] | 1.7 | 1.89 | 0.28 (inactive)
CAILSRKKRSAGNASASA [FS-598] | 13.1 (active) | 11 (active) | 8.58 (active)
CAHNGLRDLAAGNASASA [HC641] | -0.235 (inactive) | 0.0336 (inactive) | 0.434 (inactive)
CAHNGRKKRSAGNASASA [FS-794] | 12.6 (active) | 13.4 (active) | 9.77 (active)
CADTGYPKRSAGNASASA [FS-1587] | 0.338 (inactive) | -0.532 (inactive) | 2.06
CAEVPCHFPSAGNASASA [HC2367] | 0.277 (inactive) | -0.0294 (inactive) | 0.605 (inactive)
CAEVVTSTWDAGNASASA [HC2251] | -0.232 (inactive) | -0.217 (inactive) | -0.0353 (inactive)
CAVLTRSRRDAGNASASA [FS-573] | 15.8 (active) | 16 (active) | 10.2 (active)
CATPKRSRRDAGNASASA [FS-202] | 10.5 (active) | 10.4 (active) | 6.86 (active)
CAEVVTSRWVAGNASASA [HC2213] | 0.434 (inactive) | -0.178 (inactive) | 1.55
CAQPSSSRRDAGNASASA [FS-1251] | -0.0806 (inactive) | -1.03 (inactive) | -1.19 (inactive)
CATPTVATRDAGNASASA [HC282] | -1.53 (inactive) | 0.0271 (inactive) | -0.971 (inactive)
CAEAWRSRRDAGNASASA [FS-761] | 5 (active) | 6.16 (active) | 5.62 (active)
CAGPIRRKRLAGNASASA [FS-1526] | 11.1 (active) | 11.4 (active) | 9.25 (active)
CALHSRPQRLAGNASASA [FS-939] | 0.578 (inactive) | 1.4 | 1.43
CAKPARRKRLAGNASASA [FS-44] | 8.86 (active) | 9.53 (active) | 10.1 (active)
CAKPARVSKDAGNASASA [FS-259] | -0.289 (inactive) | -0.617 (inactive) | -0.0479 (inactive)
CAGPQRQKKLAGNASASA [FS-1202] | -0.669 (inactive) | -1.47 (inactive) | -0.377 (inactive)
CALHSRNKRLAGNASASA [FS-607] | 7.17 (active) | 9.47 (active) | 6.69 (active)
CAWHSRRKRLAGNASASA [FS-210] | 9.83 (active) | 11.7 (active) | 10.6 (active)
CANEMEECSQAGNASASA [HC1801] | -0.962 (inactive) | 0.682 (inactive) | -0.461 (inactive)
CAETVTSTWVAGNASASA [HC2178] | -0.174 (inactive) | 0.0107 (inactive) | 0.00907 (inactive)
CAARRRRKRLAGNASASA [FS-9] | 9.78 (active) | 12.2 (active) | 9.85 (active)
CAVQVRGKRLAGNASASA [FS-312] | 6.21 (active) | 7.9 (active) | 7.68 (active)
CAQQELRKRLAGNASASA [FS-1390] | 0.809 (inactive) | 0.166 (inactive) | 1.43
CAVGGVEHRLAGNASASA [HC477] | 0.551 (inactive) | 1.48 | 0.304 (inactive)
